# Structures can show the parent of a compound that is named as a salt. Values without a mark were called inactive.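 The calls were made as follows: for the amine columns active = adjusted P below 0.05 in both replicates with a change the same way and a mean fold change under 0.8 or over 1.25; inactive = the rest.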
# Test system: Clostridium sporogenes DSM 1664
# Test: fold change of Tryptamine concentration vs plate DMSO controls (fold change (ratio)); higher = more amine produced, active = hit call of the paper (significant change in both replicates, either direction)
# Conditions: incubation time: 27 h, anaerobic, 37 °C
# Summary of the method: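 Amines were quantified by LC–triple-quadrupole MS in dynamic MRM mode against external calibration curves, with drift correction within each batch. The samples were whole anaerobic mGAM cultures of four gut bacterial strains, grown for 27 h at 37 °C in 80 µL wells and extracted with cold acetonitrile/methanol with 0.1% formic acid, then centrifuged. Values are reported as fold change over DMSO controls on the same plate. The mean of 2 biological replicates is given.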
row,Compound,fold change of Tryptamine concentration
1,CCc1nc(N)nc(N)c1-c1ccc(Cl)cc1 [Pyrimethamine] (20 µM),1.01
2,CC(=O)Oc1cccc2c1C(=O)c1c(OC(C)=O)cc(C(=O)O)cc1C2=O [Diacerein] (20 µM),1.02
3,CC(C)(CO)[C@@H](O)C(=O)NCCCO [(D)-Panthenol] (20 µM),0.993
4,"CCc1cc(Cl)c(OC)c(C(=O)NC[C@@H]2CCCN2CC)c1O [(S,-) Eticlopride hydrochloride] (20 µM)",0.99
5,O=C1c2cccc(O)c2C(=O)c2c(O)cccc21 [Danthron] (20 µM),1.02
6,CN(C)CCC(c1ccc(Br)cc1)c1ccccn1 (centres undefined) [Brompheniramine maleate] (20 µM),1.2
7,NC[C@H]1O[C@H](O[C@H]2[C@H](O[C@@H]3O[C@H](CO)[C@@H](O)[C@H]3O)[C@@H](O)[C@H](N)C[C@@H]2N)[C@H](N)[C@@H](O)[C@@H]1O [Ribostamycin sulfate salt] (20 µM),1.02
8,NS(=O)(=O)c1cc2c(cc1Cl)N=CNS2(=O)=O [Chlorothiazide] (20 µM),0.97
9,CCc1oc2ccccc2c1C(=O)c1cc(Br)c(O)c(Br)c1 [Benzbromarone] (20 µM),0.706 (active)
10,O=C1NCN(c2ccccc2)C12CCN(CCCC(c1ccc(F)cc1)c1ccc(F)cc1)CC2 [Fluspirilene] (20 µM),0.959
11,C[C@H](CCC(=O)O)[C@H]1CC[C@H]2[C@@H]3C(=O)C[C@@H]4CC(=O)CC[C@]4(C)[C@H]3CC(=O)[C@]12C [Dehydrocholic acid] (20 µM),0.96
12,CCn1cc(C(=O)O)c(=O)c2ccc(C)nc21 [Nalidixic acid sodium salt] (20 µM),0.991
13,COc1cc(C(=O)NS(=O)(=O)c2ccccc2C)ccc1Cc1cn(C)c2ccc(NC(=O)OC3CCCC3)cc12 [Zafirlukast] (20 µM),0.371 (active)
14,NCCc1ccc(O)c(O)c1 [Dopamine hydrochloride] (20 µM),0.994
15,Cc1c(-c2ccccc2)oc2c(C(=O)OCCN3CCCCC3)cccc2c1=O [Flavoxate hydrochloride] (20 µM),1.05
16,Oc1c(I)cc(Cl)c2cccnc12 [Clioquinol] (20 µM),0.976
17,CN(C)C(=N)NC(=N)N [Metformin hydrochloride] (20 µM),1
18,N=C(N=C(N)N)N1CCOCC1 [Moroxidine hydrochloride] (20 µM),0.987
19,CCOCC(O)COc1ccc(NC(=O)CC[S+](C)C)cc1 (centres undefined) [Suplatast Tosylate] (20 µM),1.01
20,CCN1CCN(c2cc3c(cc2F)c(=O)c(C(=O)O)cn3C2CC2)CC1 [Enrofloxacin] (20 µM),0.0498 (active)
21,C=C1c2c(Cl)ccc(O)c2C(O)=C2C(=O)[C@]3(O)C(O)=C(C(N)=O)C(=O)[C@@H](N(C)C)[C@@H]3[C@@H](O)[C@H]12.O=C(O)c1cc(S(=O)(=O)O)ccc1O [Meclocycline sulfosalicylate] (20 µM),0.0133 (active)
22,C#CCN(C)CCCOc1ccc(Cl)cc1Cl [Clorgyline hydrochloride] (20 µM),0.96
23,CC1(C)[C@H](C(=O)O)N2C(=O)C[C@H]2S1(=O)=O [Sulbactam] (20 µM),1.07
24,CC(C)(C)C(=O)C(Oc1ccc(Cl)cc1)n1ccnc1 (centres undefined) [Climbazole] (20 µM),1.04
25,CC1(C)O[C@@H]2[C@@H](CO[C@@]3(COS(N)(=O)=O)OC(C)(C)O[C@@H]23)O1 [Topiramate] (20 µM),0.998
26,CN1CCC(OC(c2ccccc2)c2ccccc2)CC1 [Diphenylpyraline hydrochloride] (20 µM),1.01
27,O=c1[nH]c(=O)n([C@H]2C[C@H](O)[C@@H](CO)O2)cc1/C=C/Br [Brivudine] (20 µM),1.03
28,COC(=O)C1=C(C)NC(C)=C(C(=O)OCC(C)C)C1c1ccccc1[N+](=O)[O-] (centres undefined) [Nisoldipine] (20 µM),1.06
29,CCOC(=O)C(C)(C)Oc1ccc(Cl)cc1 [Clofibrate] (20 µM),1.04

# Source: the supplement of paper PMC12494721
